Results from PubChem BioAssay AID1159580 (chemical genetic matrix, 2015).
Several values for one entry are separate records, joined by “and”; a condition that tells them apart may be missing. Identical values can stand only once. Among all 5,500 compounds or so, about 2,000 (36%) were called active. Another 18% or so got no clear call; they are omitted. Rule as the data show it: active = normalized growth mostly below about 0.91 (no sharp cut-off); inconclusive = no clear call, values can overlap the other calls; inactive = mostly above about 0.92. Some of the results follow.

Assay: chemical genetic growth profiling, strain panel (AID 1159580);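 also: tested at 20 µM; growth read once vehicle control cultures reached saturation at 30 °C; 1 = growth at the plate median or of vehicle wells; lower values mean less growth of the strain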
Settings: S. cerevisiae deletion strains, growth OD

Measured: normalized growth

Oc1ccc2c(c1)OCC1(O)Cc3cc(O)c(O)cc3C21 (stereo unspecified)
inactive: locus YAL021C, strain ccr4, stronger effect = lower value 1.03 | locus YAL026C, strain drs2, stronger effect = lower value 1.03 | locus YAL030W, strain snc1, stronger effect = lower value 1.02 | locus YBL061C, strain skt5, stronger effect = lower value 1.03 | locus YBR009C, strain hhf1, stronger effect = lower value 1.01 | locus YBR021W, strain FUR4, stronger effect = lower value 1.04 | locus YBR023C, strain chs3, stronger effect = lower value 1.03 | locus YBR171W, strain sec66, stronger effect = lower value 1.04 | locus YBR229C, strain ROT2, stronger effect = lower value 1.01 | locus YBR231C, strain swc5, stronger effect = lower value 1.01 | locus YBR279W, strain paf1, stronger effect = lower value 1.02 | locus YCL011C, strain gbp2, stronger effect = lower value 1.03 | locus YCL016C, strain dcc1, stronger effect = lower value 1.03 | locus YCL029C, strain bik1, stronger effect = lower value 1.01 | locus YCL061C, strain MRC1, stronger effect = lower value 1.02 | locus YCL069W, strain vba3, stronger effect = lower value 1.03 | locus YCR088W, strain abp1, stronger effect = lower value 1.02 | locus YDL005C, strain med2, stronger effect = lower value 1.03 | locus YDL035C, strain GPR1, stronger effect = lower value 1.03 | locus YDL040C, strain nat1, stronger effect = lower value 1.02 | locus YDL074C, strain BRE1, stronger effect = lower value 0.936 | locus YDL101C, strain DUN1, stronger effect = lower value 0.958 | locus YDL185W, strain tfp1, stronger effect = lower value 0.964 | locus YDL192W, strain arf1, stronger effect = lower value 1.01 | locus YDR001C, strain nth1, stronger effect = lower value 1.03 | locus YDR069C, strain doa4, stronger effect = lower value 1.01 | locus YDR101C, strain arx1, stronger effect = lower value 1.07 | locus YDR137W, strain rgp1, stronger effect = lower value 1.15 | locus YDR150W, strain NUM1, stronger effect = lower value 1 | locus YDR159W, strain sac3, stronger effect = lower value 1.05 | locus YDR162C, strain NBP2, stronger effect = lower value 0.976 | locus YDR195W, strain ref2 1.02 | locus YDR297W, strain sur2, stronger effect = lower value 1.02 | locus YDR318W, strain mcm21, stronger effect = lower value 0.98 | locus YDR334W, strain swr1, stronger effect = lower value 1.03 | locus YDR335W, strain msn5, stronger effect = lower value 1.01 | locus YDR388W, stronger effect = lower value 0.978 | locus YDR392W, strain spt3, stronger effect = lower value 1.03 | locus YDR502C, strain sam2, stronger effect = lower value 0.996 | locus YEL003W, strain gim4, stronger effect = lower value 1.02 | locus YEL037C, strain rad23, stronger effect = lower value 1.02 | locus YEL061C, strain CIN8 (second series), stronger effect = lower value 1.04 | locus YER015W, strain faa2, stronger effect = lower value 1.01 | locus YER016W, strain bim1, stronger effect = lower value 1.03 | locus YER110C, stronger effect = lower value 0.996 | locus YER111C, strain swi4, stronger effect = lower value 1.03 | locus YER155C, strain BEM2 (second series), stronger effect = lower value 1.03 | locus YER155C, strain BEM2, stronger effect = lower value 1.04 | locus YER167W, strain BCK2, stronger effect = lower value 1.04 | locus YFR010W, strain ubp6, stronger effect = lower value 1.02 | locus YGL078C, strain dbp3, stronger effect = lower value 0.986 | locus YGL086W, strain mad1, stronger effect = lower value 0.996 | locus YGL167C, strain pmr1, stronger effect = lower value 1.02 | locus YGL173C, strain kem1, stronger effect = lower value 1.03 | locus YGL227W, strain vid30, stronger effect = lower value 1.04 | locus YGL240W, strain doc1, stronger effect = lower value 1.02 | locus YGL248W, strain PDE1, stronger effect = lower value 0.989 | locus YGL253W, strain hxk2, stronger effect = lower value 1.02 | locus YGR078C, strain PAC10, stronger effect = lower value 0.977 | locus YGR135W, strain pre9, stronger effect = lower value 0.945 | locus YGR229C, strain SMI1, stronger effect = lower value 0.968 | locus YGR252W, strain gcn5, stronger effect = lower value 1.06 | locus YHR013C, strain ard1, stronger effect = lower value 1.07 | locus YHR027C, strain rpn1, stronger effect = lower value 1.02 | locus YHR030C, strain SLT2, stronger effect = lower value 0.995 | locus YHR079C, strain IRE1 (second series), stronger effect = lower value 0.993 | locus YHR079C, strain IRE1, stronger effect = lower value 0.992 | locus YHR094C, strain hxt1, stronger effect = lower value 1 | locus YHR129C, strain ARP1, stronger effect = lower value 0.98 | locus YHR142W, strain chs7, stronger effect = lower value 1.05 | locus YHR200W, strain rpn10, stronger effect = lower value 1.01 | locus YIL066C, strain RNR3, stronger effect = lower value 1.03 | locus YIL073C, strain SPO22, stronger effect = lower value 0.964 | locus YIL125W, strain kgd1, stronger effect = lower value 1.01 | locus YIR030C, strain dcg1, stronger effect = lower value 1 | locus YJL092W, strain hpr5, stronger effect = lower value 1.03 | locus YJL095W, strain BCK1 (second series), stronger effect = lower value 1.02 | locus YJL095W, strain BCK1, stronger effect = lower value 0.88 and 0.999 | locus YJL115W, strain asf1, stronger effect = lower value 1.04 | locus YJL129C, strain trk1, stronger effect = lower value 1.09 | locus YJL134W, strain LCB3, stronger effect = lower value 1.01 | locus YJL154C, strain vps35, stronger effect = lower value 1.03 | locus YJL164C, strain tpk1, stronger effect = lower value 1.03 | locus YJL166W, strain qcr8, stronger effect = lower value 1.02 | locus YJL168C, strain set2, stronger effect = lower value 0.983 | locus YJL187C, strain SWE1 (second series), stronger effect = lower value 0.922
